Laboratory results: PubChem BioAssay (NCI)
Several values for one entry are separate records, joined by “and”; a condition that tells them apart may be missing. Identical values can stand only once. The panel holds about 79,000 compounds, 15% with a hit somewhere; the sample as a whole holds those more often. More than one record can exist for a structure, and the calls need not agree. Activity calls are given as the source filed them. No stated cut-off is given here; in the data, active means growth inhibition above about 70%; inactive means the rest.

Columns and labels:
[1] = NCI Yeast Anticancer Drug Screen. Data for the rad52 strain (AID 147);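 further: 0% = growth of vehicle-treated control cultures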; conditions: S. cerevisiae rad52 mutant growth inhibition, stronger effect = higher value
In short: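 Compounds are applied to a genetically defined yeast strain lacking normal DNA damage repair, and inhibition of growth is expressed relative to cultures given vehicle only.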

[2] = NCI Yeast Anticancer Drug Screen. Data for the wt1 strain (AID 149);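 further: 0% = growth of vehicle-treated wt1 cultures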; conditions: S. cerevisiae wt1 strain (SPY 50644) growth inhibition, stronger effect = higher value
In short: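 Each compound is tested on wt1 yeast and the loss of growth versus vehicle gives the inhibition value.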

[3] = NCI Yeast Anticancer Drug Screen. Data for the rad50EPP+ strain (AID 151);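 further: 0% = growth of vehicle-treated control cultures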; conditions: S. cerevisiae rad50 mutant strain, stronger effect = higher value
In short: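 Compounds were applied to the rad50EPP+ yeast strain, which bears a defined DNA repair alteration, and growth inhibition was determined relative to vehicle-treated cultures.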

[4] = NCI Yeast Anticancer Drug Screen. Data for the mgt1 strain (AID 153); conditions: S. cerevisiae mgt1 mutant growth inhibition, stronger effect = higher value
In short: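 Strain: mgt1 yeast, one of a set carrying defined DNA damage repair or cell cycle control alterations. Compound-treated growth compared with vehicle.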

[5] = NCI Yeast Anticancer Drug Screen. Data for the rad50 strain (AID 155);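 further: 0% = growth of vehicle-only cultures of the same strain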; conditions: S. cerevisiae rad50 strain growth inhibition, stronger effect = higher value
In short: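 Vehicle-treated cultures provide the reference for the growth inhibition reported for compound-exposed, repair-deficient yeast.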

[6] = NCI Yeast Anticancer Drug Screen. Data for the mec2-1 strain (AID 157); conditions: S. cerevisiae mec2-1 strain, stronger effect = higher value
In short: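 Strain: mec2-1 (DNA repair/cell cycle alteration). Compound exposure, then growth measured; inhibition expressed relative to vehicle.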

[7] = NCI Yeast Anticancer Drug Screen. Data for the rad14 strain (AID 159);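 further: 0% = growth of vehicle-treated control cultures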; conditions: S. cerevisiae rad14 strain growth inhibition, stronger effect = higher value
In short: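 Inhibition of growth is reported for a repair-deficient yeast mutant following compound treatment, calculated relative to cultures that received vehicle.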

[8] = NCI Yeast Anticancer Drug Screen. Data for the sgs1 mgt1 strain (AID 161);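 further: 0% = growth of cultures given vehicle only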; conditions: S. cerevisiae sgs1 mgt1 strain, stronger effect = higher value
In short: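 Read-out: growth inhibition vs vehicle controls. Cells: mutant yeast strain deficient in DNA damage repair.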

[9] = NCI Yeast Anticancer Drug Screen. Data for the CLN2oe strain (AID 163);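 further: 0% = growth of vehicle-only control cultures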; conditions: S. cerevisiae CLN2oe strain, stronger effect = higher value
In short: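 Growth of a genetically modified yeast strain is measured after compound exposure and compared with cultures given vehicle alone.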

[10] = NCI Yeast Anticancer Drug Screen. Data for the cln2 rad14 strain (AID 165);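 further: 0% = growth equal to vehicle treated cultures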; conditions: S. cerevisiae cln2 rad14 strain, stronger effect = higher value
In short: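 Compounds are applied to the cln2 rad14 yeast strain, and growth is then compared with that of vehicle-treated cultures to give inhibition.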

[11] = NCI Yeast Anticancer Drug Screen. Data for the bub3 strain (AID 167); conditions: S. cerevisiae bub3 mutant strain, stronger effect = higher value
In short: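 Mutant yeast screening strain plus compound; vehicle-treated cultures serve as the 0% inhibition reference.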

[12] = NCI Yeast Anticancer Drug Screen. Data for the wt2 strain (AID 169); conditions: S. cerevisiae wt2 strain growth inhibition, stronger effect = higher value
In short: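 This strain belongs to a panel of yeast strains with defined genetic alterations in DNA damage repair or cell cycle control. Compounds are applied, and growth inhibition is measured against vehicle-treated cultures.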

[13] = NCI Yeast Anticancer Drug Screen. Data for the mlh1 strain (AID 171);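 further: 0% = growth of vehicle-treated control cultures of the same strain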; conditions: S. cerevisiae mlh1 strain growth inhibition, stronger effect = higher value
In short: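 Growth of the mutant yeast strain after compound exposure, expressed as inhibition relative to vehicle-only controls.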

[14] = NCI Yeast Anticancer Drug Screen. Data for the sgs1 strain (AID 173);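 further: 0% = growth of vehicle-only control cultures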; conditions: S. cerevisiae sgs1 mutant, stronger effect = higher value
In short: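 Growth of a yeast strain bearing a defined genetic alteration is measured after compound treatment. Inhibition is expressed relative to vehicle-only controls.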

[15] = NCI Yeast Anticancer Drug Screen. Data for the mlh1 rad18 strain (AID 175); conditions: S. cerevisiae mlh1 rad18 strain growth inhibition, stronger effect = higher value
In short: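 Read-out is yeast growth inhibition, calculated against vehicle-only controls. The compound was applied to a strain engineered with DNA damage repair alterations.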

[16] = NCI Yeast Anticancer Drug Screen. Data for the rad18 strain (AID 177); conditions: S. cerevisiae rad18 mutant growth inhibition, stronger effect = higher value
In short: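 Growth of the mutant yeast strain after compound exposure, normalised to vehicle-only cultures.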

[17] = at 5.0 µM (retest, dose inferred, filed as 0.5)
[18] = at 50.0 µM (retest, dose inferred, filed as 5.0)

Structure (SMILES): CN(C)C=NC1CCC(C(C)(C)C)CC1 (stereo not drawn)
- growth inhibition ([1]; at 1.2 µM): -5% (inactive)
- growth inhibition ([1]; at 3.7 µM): 7% (inactive)
- growth inhibition ([1]; at 11.0 µM): 34% (inactive)
- growth inhibition ([1]; at 33.0 µM): 74% (active)
- growth inhibition ([1]; at 100.0 µM): 99% (active)
- growth inhibition ([2]; at 1.2 µM): -4% (inactive)
- growth inhibition ([2]; at 3.7 µM): -5% (inactive)
- growth inhibition ([2]; at 11.0 µM): -1% (inactive)
- growth inhibition ([2]; at 33.0 µM): 51% (inactive)
- growth inhibition ([2]; at 100.0 µM): 97% (active)
- growth inhibition ([3]; at 1.2 µM): -2% (inactive)
- growth inhibition ([3]; at 3.7 µM): 5% (inactive)
- growth inhibition ([3]; at 11.0 µM): 10% (inactive)
- growth inhibition ([3]; at 33.0 µM): 30% (inactive)
- growth inhibition ([3]; at 100.0 µM): 73% (active)
- growth inhibition ([4]; at 1.2 µM): -1% (inactive)
- growth inhibition ([4]; at 3.7 µM): -1% (inactive)
- growth inhibition ([4]; at 11.0 µM): 45% (inactive)
- growth inhibition ([4]; at 33.0 µM): 97% (active)
- growth inhibition ([4]; at 100.0 µM): 99% (active)
- growth inhibition ([5]; at 1.2 µM): -3% (inactive)
- growth inhibition ([5]; at 3.7 µM): -1% (inactive)
- growth inhibition [5, 17]: 28% (inactive)
- growth inhibition ([5]; at 11.0 µM): 59% (inactive)
- growth inhibition ([5]; at 33.0 µM): 97% (active)
- growth inhibition [5, 18]: 97% (active)
- growth inhibition ([5]; at 50.0 µM): 98.8% (active)
- growth inhibition ([5]; at 100.0 µM): 99% (active)
- growth inhibition ([6]; at 1.2 µM): 2% (inactive)
- growth inhibition ([6]; at 3.7 µM): 0% (inactive)
- growth inhibition [6, 17]: -24% (inactive)
- growth inhibition ([6]; at 11.0 µM): 10% (inactive)
- growth inhibition ([6]; at 33.0 µM): 73% (active)
- growth inhibition [6, 18]: 99% (active)
- growth inhibition ([6]; at 50.0 µM): 95.8% (active)
- growth inhibition ([6]; at 100.0 µM): 99% (active)
- growth inhibition ([7]; at 1.2 µM): -1% (inactive)
- growth inhibition ([7]; at 3.7 µM): 11% (inactive)
- growth inhibition ([7]; at 11.0 µM): 75% (active)
- growth inhibition ([7]; at 33.0 µM): 98% (active)
- growth inhibition ([7]; at 100.0 µM): 99% (active)
- growth inhibition [8, 17]: 14% (inactive)
- growth inhibition [8, 18]: 98% (active)
- growth inhibition ([8]; at 50.0 µM): 97.7% (active)
- growth inhibition ([9]; at 1.2 µM): 1% (inactive)
- growth inhibition ([9]; at 3.7 µM): 9% (inactive)
- growth inhibition ([9]; at 11.0 µM): 44% (inactive)
- growth inhibition ([9]; at 33.0 µM): 95% (active)
- growth inhibition ([9]; at 100.0 µM): 99% (active)
- growth inhibition [10, 17]: 17% (inactive)
- growth inhibition [10, 18]: 98% (active)
- growth inhibition ([10]; at 50.0 µM): 98.4% (active)
- growth inhibition ([11]; at 1.2 µM): -8% (inactive)
- growth inhibition ([11]; at 3.7 µM): -2% (inactive)
- growth inhibition [11, 17]: 62% (inactive)
- growth inhibition ([11]; at 11.0 µM): 55% (inactive)
- growth inhibition ([11]; at 33.0 µM): 94% (active)
- growth inhibition [11, 18]: 98% (active)
- growth inhibition ([11]; at 50.0 µM): 97.5% (active)
- growth inhibition ([11]; at 100.0 µM): 99% (active)
- growth inhibition ([12]; at 1.2 µM): 0% (inactive)
- growth inhibition ([12]; at 3.7 µM): 4% (inactive)
- growth inhibition ([12]; at 11.0 µM): 34% (inactive)
- growth inhibition ([12]; at 33.0 µM): 88% (active)
- growth inhibition ([12]; at 100.0 µM): 99% (active)
- growth inhibition ([13]; at 1.2 µM): 8% (inactive)
- growth inhibition ([13]; at 3.7 µM): 1% (inactive)
- growth inhibition ([13]; at 11.0 µM): 47% (inactive)
- growth inhibition ([13]; at 33.0 µM): 94% (active)
- growth inhibition ([13]; at 100.0 µM): 99% (active)
- growth inhibition ([14]; at 1.2 µM): 1% (inactive)
- growth inhibition ([14]; at 3.7 µM): 2% (inactive)
- growth inhibition ([14]; at 11.0 µM): 55% (inactive)
- growth inhibition ([14]; at 33.0 µM): 95% (active)
- growth inhibition ([14]; at 100.0 µM): 99% (active)
- growth inhibition [15, 17]: -32% (inactive)
- growth inhibition [15, 18]: 98% (active)
- growth inhibition ([15]; at 50.0 µM): 98.2% (active)
- growth inhibition ([16]; at 1.2 µM): -3% (inactive)
- growth inhibition ([16]; at 3.7 µM): 8% (inactive)
- growth inhibition ([16]; at 11.0 µM): 54% (inactive)
- growth inhibition ([16]; at 33.0 µM): 93% (active)
- growth inhibition ([16]; at 100.0 µM): 99% (active)

Structure (SMILES): Nc1ccn(C2OC(COP(=O)(O)O)C(O)C2O)c(=O)n1 (stereo not drawn)
- growth inhibition ([1]; at 1.2 µM): -1% (inactive)
- growth inhibition ([1]; at 3.7 µM): 0% (inactive)
- growth inhibition ([1]; at 11.0 µM): 3% (inactive)
- growth inhibition ([1]; at 33.0 µM): 5% (inactive)
- growth inhibition ([1]; at 100.0 µM): 6% (inactive)
- growth inhibition ([2]; at 1.2 µM): -11% (inactive)
- growth inhibition ([2]; at 3.7 µM): 1% (inactive)
- growth inhibition ([2]; at 11.0 µM): 2% (inactive)
- growth inhibition ([2]; at 33.0 µM): 0% (inactive)
- growth inhibition ([2]; at 100.0 µM): 1% (inactive)
- growth inhibition ([3]; at 1.2 µM): -5% (inactive)
- growth inhibition ([3]; at 3.7 µM): -2% (inactive)
- growth inhibition ([3]; at 11.0 µM): 8% (inactive)
- growth inhibition ([3]; at 33.0 µM): 37% (inactive)
- growth inhibition ([3]; at 100.0 µM): 72% (active)
- growth inhibition ([4]; at 1.2 µM): 2% (inactive)
- growth inhibition ([4]; at 3.7 µM): 4% (inactive)
- growth inhibition ([4]; at 11.0 µM): 2% (inactive)
- growth inhibition ([4]; at 33.0 µM): 3% (inactive)
- growth inhibition ([4]; at 100.0 µM): 14% (inactive)
- growth inhibition ([5]; at 1.2 µM): 0% (inactive)
- growth inhibition ([5]; at 3.7 µM): 9% (inactive)
- growth inhibition [5, 17]: 38% (inactive)
- growth inhibition ([5]; at 11.0 µM): 11% (inactive)
- growth inhibition ([5]; at 33.0 µM): 33% (inactive)
- growth inhibition [5, 18]: 42% (inactive)
- growth inhibition ([5]; at 50.0 µM): 78.3% (active) and -3% (inactive)
- growth inhibition ([5]; at 100.0 µM): 52% (inactive)
- growth inhibition ([6]; at 1.2 µM): 0% (inactive)
- growth inhibition ([6]; at 3.7 µM): 5% (inactive)
- growth inhibition [6, 17]: 3% (inactive)
- growth inhibition ([6]; at 11.0 µM): 8% (inactive)
- growth inhibition ([6]; at 33.0 µM): 11% (inactive)
- growth inhibition [6, 18]: 19% (inactive)
- growth inhibition ([6]; at 50.0 µM): -9.35% (inactive) and -12.8% (inactive)
- growth inhibition ([6]; at 100.0 µM): -3% (inactive)
- growth inhibition ([7]; at 1.2 µM): -1% (inactive)
- growth inhibition ([7]; at 3.7 µM): 6% (inactive)
- growth inhibition ([7]; at 11.0 µM): 4% (inactive)
- growth inhibition ([7]; at 33.0 µM): 5% (inactive)
- growth inhibition ([7]; at 100.0 µM): 7% (inactive)
- growth inhibition [8, 17]: 47% (inactive)
- growth inhibition [8, 18]: 75% (active)
- growth inhibition ([8]; at 50.0 µM): 87.4% (active) and 16.2% (inactive)
- growth inhibition ([9]; at 1.2 µM): -4% (inactive)
- growth inhibition ([9]; at 3.7 µM): -2% (inactive)
- growth inhibition ([9]; at 11.0 µM): -6% (inactive)
- growth inhibition ([9]; at 33.0 µM): -15% (inactive)
- growth inhibition ([9]; at 100.0 µM): -5% (inactive)
- growth inhibition [10, 17]: -4% (inactive)
- growth inhibition [10, 18]: -10% (inactive)
- growth inhibition ([10]; at 50.0 µM): -40.1% (inactive) and -51.6% (inactive)
- growth inhibition ([11]; at 1.2 µM): -2% (inactive)
- growth inhibition ([11]; at 3.7 µM): -6% (inactive)
- growth inhibition [11, 17]: -5% (inactive)
- growth inhibition ([11]; at 11.0 µM): -5% (inactive)
- growth inhibition ([11]; at 33.0 µM): -12% (inactive)
- growth inhibition [11, 18]: -4% (inactive)
- growth inhibition ([11]; at 50.0 µM): -32.9% (inactive) and 0.5% (inactive)
- growth inhibition ([11]; at 100.0 µM): -10% (inactive)
